Source: PubChem
An excerpt weighted towards active compounds, which were near 11% of everything screened.
NS1 inh – qHTS Assay for Inhibitors of Influenza NS1 Protein Function | Potency, µM (titrated, usually from 46.1 µM) | hit rate 0.4% among 270,000; calls by dose curve; note: actives are rising curves; nearly all actives have a fitted effect of over 50% in size
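A cell-based growth assay was used: compounds that relieve NS1-induced slow growth of budding yeast raise OD600. Assay medium was yeast nitrogen base with ammonium sulphate and -URA supplement, pH 6.0, with 2% galactose.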
Pf growth 48h – Primary qHTS for delayed death inhibitors of the malarial parasite plastid, 48 hour incubation | P. falciparum luciferase growth in erythrocytes, 48 h | Potency, µM (series often up to 28.7 µM), hits mostly inhibitors | hit rate 5.9% among 310,000
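Luciferase-expressing P. falciparum in infected erythrocytes (2% hematocrit, 0.1% parasitemia final) in RPMI 1640/0.5% Albumax were exposed to compound for 48 hours at 37 C, 5% CO2; growth read as luminescence.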
Pf growth 96h – Primary qHTS for delayed death inhibitors of the malarial parasite plastid, 96 hour incubation; P. falciparum luciferase reporter growth, 96 h; Potency, µM (top dose mostly 28.7 µM), usual class: inhibitors; hit rate 6.9% among 320,000; AID 504834, 2011
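Plates of compound plus infected erythrocytes (2% hematocrit, 0.05% parasitemia final) incubate 96 hours, 37 C, 5% CO2. Detection reagent added; reduced luminescence from the parasites' luciferase reporter flags inhibition.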
VACV Venus inh – qHTS for Stage-Specific Inhibitors of Vaccinia Orthopoxvirus: Venus Reporter Primary qHTS. Vaccinia virus Venus reporter expression, fluorescence. Potency, µM (titrated, usually from 36.5 µM), usual class: inhibitors. hit rate 0.46% among 330,000. AID 720580, 2013; calls by dose curve; tested in A549 cells; note: nearly all actives have a fitted effect of over 30% in size
HCV inh – qHTS Assay for Inhibitors of Hepatitis C Virus (HCV) | Huh7.5.1 HCVcc-Cre infection, luciferase reporter, 44 h | Potency, µM (series often up to 41.8 µM), actives largely listed as inhibitors | AID 651820, 2012 | hit rate 3.4% among 340,000
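Luciferase read-out (15 sec integration) after a 15 min room-temperature substrate step quantifies HCVcc-Cre infection. Cells, 1,000 per well, had compound added 4 h post-plating, then virus at ~0.5 moi, and were cultured 44 h.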
VACV mCherry inh – qHTS for Stage-Specific Inhibitors of Vaccinia Orthopoxvirus: mCherry Reporter Primary qHTS; hit rate 0.63% among 310,000; Potency, µM (titrated, usually from 36.5 µM), most hits filed as inhibitors; Vaccinia virus mCherry reporter infection, fluorescence; calls by dose curve; tested in A549 cells; note: nearly all actives have a fitted effect of over 35% in size
A number is an active result; - = inactive; ? = inconclusive; . = no result shown; [ ] = another dose, or the depositor's remark. Unless noted, calls come from the whole dose curve; as a rule, active = well fitted inhibition curve with a large enough effect; inconclusive = small, poorly fitted or top-dose-only effect, or another doubt; inactive = no such curve, though single readings can be large or run the other way.

SMILES	NS1 inh	Pf growth 48h	Pf growth 96h	VACV Venus inh	HCV inh	VACV mCherry inh
O=C(c1ccc(Br)cc1)c1cc2ccc(O)cc2oc1=O	-	-	-	-	-	-
COc1ccc(-c2[nH]c(-c3cccc(OC)c3)nc2SCC(=O)NC2CCCC2)cc1	.	-	3.29µM	-	?	-
Nc1ccc(-c2cc(N)n(-c3ccccc3)n2)cc1	-	6.6µM	.	-	-	.
CC1CCCC(NC(=O)C2c3ccccc3C(=O)N2Cc2cccs2)C1C (configuration not stated)	-	?	-	-	-	-
CCC1CCCCN1c1nc(-c2ccncc2)nc2ccccc12 (configuration not stated)	-	.	-	.	11.2µM	.
Cc1cccc(OCC(=O)Nc2ccc(-c3nc4ccccc4o3)cc2)c1C	.	.	.	-	.	-
COCCCNC(=O)c1cccc2c(=O)c(C)c(-c3ccccc3)oc12	-	-	?	-	-	-
Cn1c(NCc2ccccc2)nc2c1c(=O)n(Cc1ccccc1)c(=O)n2C	-	7.38µM	3.7µM	.	-	.
COCCn1c(=S)[nH]c2cc(C(=O)N3CCN(c4ccccc4OC)CC3)ccc2c1=O	-	?	?	.	?	.
O=[N+]([O-])c1ccc2nc(-c3ccc(Cl)cc3)[nH]c2c1	-	?	-	.	-	.
CCC(=O)c1ccc(OC)c(OC)c1O	-	-	-	-	-	-
N=c1c2c(-c3ccccc3)c(-c3ccccc3)n(Cc3ccccc3)c2ncn1CCCn1ccnc1	-	0.928µM	1.31µM	14.1µM	0.501µM	.
COc1ccccc1CN1CCNC(=O)C1CC(=O)NCC1CCOCC1 (configuration not stated)	-	-	9.3µM	-	-	-
Cc1nnsc1C(=O)N/N=C/c1ccc2ccccc2c1O	-	2.6µM	3.3µM	?	?	2.2µM
COc1ccc(N2CCN(c3nc4c(C)cccn4c(=O)c3/C=C(\C#N)C(N)=O)CC2)cc1	-	.	?	.	-	.
Cc1ccc(S(=O)(=O)NCCC(=O)NC2CCCCCC2)cc1	.	-	-	-	-	-
COC(=O)c1ccccc1NC(=O)CSc1nc(N)cc(N)n1	-	.	?	-	-	-
COc1cccc(CNC(=O)CCC2CCCN(C(=O)c3cc(C)on3)C2)c1 (configuration not stated)	-	-	-	.	-	.
c1csc(-c2nc3c4ccccc4c4ccccc4c3[nH]2)c1	-	?	?	?	13µM	?
COc1ccc(Cl)cc1C(Nc1cccnc1)c1ccc2cccnc2c1O (configuration not stated)	-	5.2µM	?	?	8.9µM	3.5µM
COC(=O)c1ccc(C(=O)OC)c(NC(=O)CSc2cccc[n+]2[O-])c1	-	?	1.2µM	.	-	.
Cc1ccc(NC(=O)CN2C(=O)COc3ccc(S(=O)(=O)N4CCCCC4)cc32)cc1Cl	.	.	.	-	.	-
CC(=O)N1CCN(c2ccc(NC(=S)NC(=O)COc3ccc(C(C)(C)C)cc3)cc2)CC1	-	-	?	-	?	-
COc1ccc(OC)c(-n2c(SCC(=O)N3CCc4ccccc43)nc3c(c2=O)SCC3)c1	-	?	2.33µM	-	-	?
COC(=O)Cn1cc(C#N)c2ccccc21	-[9.22 µM]	-	-	-	-	.
COc1ccc(Cl)cc1NC(=O)C1Cc2ccccc2CN1S(C)(=O)=O (configuration not stated)	-	-	-	-	-	-
Cc1cc(C)n(-c2nc(NCC(C)O)c3c4c(sc3n2)COC(C)(C)C4)n1 (configuration not stated)	-	?	?	.	-	.
COc1ccc(NC(=O)C(F)(F)F)cc1OC	-	-	-	-	-	.
O=[N+]([O-])c1ccc(Sc2ccccn2)nc1	-	?	8.3µM	?	-	?
COc1cc(N)c(C(=O)c2nccc3cc(OC)c(OC)cc23)cc1OC	-	-	5.2µM	-	-	-
